# Data reported in the antibiotic and cytotoxicity screens of Wong et al. (2023).
# Hit rate of the full screen: of about 39,000 compounds, about 1,500 (3.8%) were called active. Only a selection was taken, and actives are over-represented in it overall.
# Test system: HSkMC (human skeletal muscle cells)
# Test: cytotoxicity call (relative viability < 0.9)
# Settings: 10 µM
row,SMILES,cytotoxicity call
1,C[C@@H]1CCCCO[C@H](CN(C)Cc2ccccc2)[C@@H](C)CN([C@@H](C)CO)C(=O)c2cc(NC(=O)Nc3cccc4ccccc34)ccc2O1,active
2,C[C@@H]1CN([C@@H](C)CO)C(=O)Cc2cc(NS(=O)(=O)c3ccccc3)ccc2O[C@@H]1CN(C)CC1CC1,inactive
3,C[C@H](CO)N1C[C@H](C)[C@H](CN(C)Cc2ccc(C(F)(F)F)cc2)OCc2ccccc2-c2c(n(C)c3ccccc23)C1=O,inactive
4,C[C@@H]1CCCCO[C@H](CN(C)C(=O)Nc2ccc(F)cc2)[C@@H](C)CN([C@H](C)CO)C(=O)c2cc(NC(=O)CCC(F)(F)F)ccc2O1,inactive
5,Cc1noc(C)c1NC(=O)Nc1ccc2c(c1)C(=O)N([C@H](C)CO)C[C@@H](C)[C@@H](CN(C)S(=O)(=O)c1c(C)noc1C)O2,inactive
6,COc1ccc(S(=O)(=O)Nc2ccc3c(c2)CC(=O)N([C@@H](C)CO)C[C@H](C)[C@H](CN(C)Cc2ccc(Cl)c(Cl)c2)O3)cc1,active
7,CCCC(=O)N1CC[C@]2(CC1)CN([C@H](CO)c1c2c2ccc(cc2n1C)OC)C(=O)CN1CCOCC1,inactive
8,CC(C)CC#Cc1ccc2c(c1)O[C@@H](CN(C)S(=O)(=O)c1cccc(F)c1)[C@@H](C)CN([C@@H](C)CO)S2(=O)=O,inactive
9,Cc1nnn2c1COC[C@H](CNCC(C)C)C2,inactive
10,C[C@@H]1CCCCO[C@@H](CN(C)CC2CCCCC2)[C@H](C)CN([C@@H](C)CO)C(=O)c2cc(NC(=O)Nc3cccc4ccccc34)ccc2O1,inactive
11,C[C@@H]1CN([C@H](C)CO)C(=O)c2cc(Br)cnc2O[C@H]1CN(C)S(=O)(=O)c1ccc(F)cc1,inactive
12,Cc1cn(-c2cc(NC(=O)c3ccc(C)c(Nc4nccc(-c5cccnc5)n4)c3)cc(C(F)(F)F)c2)cn1,active
13,C[C@H]1CN([C@@H](C)CO)C(=O)c2cc(NC(=O)NC3CCCCC3)ccc2O[C@H]1CN(C)Cc1ccc(C(=O)Nc2ccccc2N)cc1,inactive
14,C[C@H](CO)N1C[C@H](C)[C@@H](CN(C)S(=O)(=O)c2ccc(Cl)cc2)OCc2cn(nn2)CCCC1=O,inactive
15,Cc1noc(C)c1NC(=O)Nc1ccc2c(c1)C(=O)N([C@H](C)CO)C[C@@H](C)[C@H](CN(C)C(=O)Nc1c(C)noc1C)OCCCC[C@@H](C)O2,inactive
16,CCCNC(=O)N1C[C@@H](O)COC[C@@H]2O[C@@H](CC(=O)N3CCOCC3)CC[C@H]21,inactive
17,c1csc(CNc2ccc(NCc3cccs3)cc2)c1,inactive
18,C[C@@H]1CN([C@@H](C)CO)C(=O)c2cc(NC(=O)Nc3ccccc3)ccc2O[C@@H]1CN(C)Cc1ccc(Cl)c(Cl)c1,active
19,COc1ccc(C#Cc2cccc(-c3nc(C(=O)N[C@@H]4CCN(Cc5ccccc5)C4)cc4c3[C@H](CCO)N(S(=O)C(C)(C)C)C4)c2)cc1OC (some centres not stated),inactive

row,SMILES,cytotoxicity call
1,COCC#Cc1ccc2c(c1)O[C@H](CN(C)S(=O)(=O)c1ccc(F)cc1)[C@@H](C)CN([C@@H](C)CO)S2(=O)=O,inactive
2,C[C@@H]1CN([C@@H](C)CO)C(=O)c2cc(NC(=O)NC3CCCCC3)ccc2O[C@@H](C)CCCCO[C@@H]1CN(C)Cc1ccc(C(F)(F)F)cc1,inactive
3,C[C@H](CO)N1C[C@H](C)[C@H](CN(C)Cc2ccc(Cl)c(Cl)c2)Oc2ccc(NC(=O)Nc3ccc(C(F)(F)F)cc3)cc2CC1=O,active
4,Cc1ccc(S(=O)(=O)Nc2ccc3c(c2)CC(=O)N([C@@H](C)CO)C[C@@H](C)[C@H](CN(C)Cc2ccc(Oc4ccccc4)cc2)O3)cc1,inactive
5,CO[C@H]1O[C@H](CO)[C@@H](OC(=O)Nc2ccc3c(c2)OCO3)[C@H](OC(=O)Nc2ccc3c(c2)OCO3)[C@@H]1OC(=O)Nc1ccc2c(c1)OCO2,inactive
6,COc1ccc(NC(=O)Nc2ccc3c(c2)CC(=O)N([C@@H](C)CO)C[C@H](C)[C@@H](CN(C)Cc2ccc(C(F)(F)F)cc2)O3)cc1,inactive
7,C[C@@H]1CN([C@@H](C)CO)C(=O)c2cc(NC(=O)Nc3ccc(C(F)(F)F)cc3)ccc2O[C@@H](C)CCCCO[C@@H]1CN(C)CC1CCCCC1,inactive
8,C[C@H](CO)N1C[C@H](C)[C@@H](CN(C)C(=O)Nc2ccc(F)cc2)Oc2c(NS(=O)(=O)c3cn(C)cn3)cccc2C1=O,inactive
9,Cc1noc(C)c1NC(=O)Nc1ccc2c(c1)C(=O)N([C@H](C)CO)C[C@H](C)[C@H](CN(C)S(=O)(=O)c1cccs1)OCCCC[C@H](C)O2,inactive
10,C[C@@H]1COCC(=O)N1,inactive
11,COc1ccc2c3c([nH]c2c1)[C@@H](CO)N(C[C@]13CCN(CC1)Cc1cc(on1)-c1ccccc1)C(=O)Nc1ccc(cc1)F,active
12,C[C@H]1CN([C@@H](C)CO)C(=O)Cc2cc(NC(=O)Nc3ccccc3)ccc2O[C@@H]1CN(C)C(=O)Nc1cccc2ccccc12,inactive
13,CCCNC(=O)C[C@H]1CC[C@H]2[C@@H](COc3ccc(NS(=O)(=O)c4ccccc4C)cc3C(=O)N2C)O1,inactive
14,C[C@@H]1CN([C@@H](C)CO)C(=O)c2cc(NC(=O)Nc3cccc4ccccc34)ccc2O[C@@H]1CN(C)Cc1ccc(-c2ccccc2)cc1,active
15,C[C@@H]1CN([C@@H](C)CO)S(=O)(=O)c2ccc(-c3ccc(F)cc3)cc2O[C@@H]1CN(C)S(C)(=O)=O,inactive
16,C[C@@H]1CN([C@@H](C)CO)C(=O)c2cc(NC(=O)Nc3ccc(F)cc3)ccc2O[C@@H]1CN(C)Cc1ccc(Cl)c(Cl)c1,active
17,Cc1ccc(C(=O)O)c(=O)[nH]1,inactive
18,COc1cccc2c1C(=O)c1c(O)c3c(c(O)c1C2=O)C[C@](O)(C(C)=O)C[C@H]3O[C@H]1C[C@@H](N)[C@@H](O)[C@@H](C)O1,active
